PubChem BioAssay AID1159580 (chemical genetic matrix, 2015)
Out of some 5,500 compounds screened, about 2,000 (36%) were called active. Another 18% or so got no clear call; they are omitted. Rule as the data show it: active = normalized growth mostly below about 0.91 (no sharp cut-off); inconclusive = no clear call, values can overlap the other calls; inactive = mostly above about 0.92. This is one part of the list.

Assay: chemical genetic growth profiling, strain panel (AID 1159580);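 also: tested at 20 µM; growth read once vehicle control cultures reached saturation at 30 °C; 1 = growth at the plate median or of vehicle wells; lower values mean less growth of the strain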
Conditions: growth OD

Measured: normalized growth

C[C@@H]1CC2C3CCC4=CC(=O)C=C[C@]4(C)[C@@]3(F)[C@@H](O)C[C@]2(C)[C@@]1(O)C(=O)COP(=O)(O)O (stereo partly drawn)
inactive: S. cerevisiae deletion strains, locus YJR066W, strain TOR1, active compounds read low 0.95 | S. cerevisiae deletion strains, locus YJR075W, strain HOC1, active compounds read low 1.02 | S. cerevisiae deletion strains, locus YKL009W, strain mrt4, active compounds read low 1 | S. cerevisiae deletion strains, locus YKL068W, active compounds read low 1.01 | S. cerevisiae deletion strains, locus YKL085W, strain MDH1 (second series), active compounds read low 1.05 | S. cerevisiae deletion strains, locus YKL085W, strain MDH1, active compounds read low 1.05 | S. cerevisiae deletion strains, locus YKL160W, strain elf1, active compounds read low 0.965 | S. cerevisiae deletion strains, locus YKR001C, strain vps1, active compounds read low 0.997 | S. cerevisiae deletion strains, locus YKR026C, strain gcn3, active compounds read low 0.966 | S. cerevisiae deletion strains, locus YKR091W, strain srl3, active compounds read low 0.982 | S. cerevisiae deletion strains, locus YLL001W, strain dnm1, active compounds read low 0.931 | S. cerevisiae deletion strains, locus YLL026W, active compounds read low 0.986 | S. cerevisiae deletion strains, locus YLL041C, strain sdh2, active compounds read low 0.97 | S. cerevisiae deletion strains, locus YLR027C, strain aat2, active compounds read low 0.975 | S. cerevisiae deletion strains, locus YLR039C, strain RIC1, active compounds read low 1.02 | S. cerevisiae deletion strains, locus YLR058C, strain SHM2, active compounds read low 1.01 | S. cerevisiae deletion strains, locus YLR102C, strain apc9, active compounds read low 0.993 | S. cerevisiae deletion strains, locus YLR113W, strain HOG1, active compounds read low 0.977 | S. cerevisiae deletion strains, locus YLR221C, strain rsa3, active compounds read low 1.01 | S. cerevisiae deletion strains, locus YLR258W, strain gsy2, active compounds read low 1 | S. cerevisiae deletion strains, locus YLR262C, strain YPT6 (second series), active compounds read low 0.959 | S. cerevisiae deletion strains, locus YLR262C, strain YPT6, active compounds read low 1.01 | S. cerevisiae deletion strains, locus YLR268W, strain sec22, active compounds read low 0.996 | S. cerevisiae deletion strains, locus YLR320W, strain mms22, active compounds read low 1.01 | S. cerevisiae deletion strains, locus YLR330W, strain CHS5, active compounds read low 1.01 | S. cerevisiae deletion strains, locus YLR342W, strain FKS1 (second series), active compounds read low 1.01 | S. cerevisiae deletion strains, locus YLR342W, strain FKS1, active compounds read low 0.959 | S. cerevisiae deletion strains, locus YLR357W, strain rsc2, active compounds read low 0.957 | S. cerevisiae deletion strains, locus YLR370C, strain arc18, active compounds read low 0.972 | S. cerevisiae deletion strains, locus YLR371W, strain rom2, active compounds read low 0.994 | S. cerevisiae deletion strains, locus YLR384C, strain iki3, active compounds read low 0.959 | S. cerevisiae deletion strains, locus YLR418C, strain cdc73, active compounds read low 1.01 | S. cerevisiae deletion strains, locus YML016C, strain PPZ1, active compounds read low 1 | S. cerevisiae deletion strains, locus YML032C, strain rad52, active compounds read low 0.991 | S. cerevisiae deletion strains, locus YML120C, strain ndi1, active compounds read low 0.97 | S. cerevisiae deletion strains, locus YML124C, strain tub3, active compounds read low 0.993 | S. cerevisiae deletion strains, locus YMR058W, strain fet3, active compounds read low 0.978 | S. cerevisiae deletion strains, locus YMR078C, strain ctf18, active compounds read low 0.987 | S. cerevisiae deletion strains, locus YMR125W, strain sto1, active compounds read low 0.933 | S. cerevisiae deletion strains, locus YMR129W, active compounds read low 0.987 | S. cerevisiae deletion strains, locus YMR205C, strain PFK2, active compounds read low 0.981 | S. cerevisiae deletion strains, locus YMR223W, strain ubp8, active compounds read low 1.01 | S. cerevisiae deletion strains, locus YMR231W, strain pep5, active compounds read low 0.957 | S. cerevisiae deletion strains, locus YMR263W, strain SAP30, active compounds read low 1.01 | S. cerevisiae deletion strains, locus YMR307W, strain GAS1, active compounds read low 1.09 | S. cerevisiae deletion strains, locus YNL067W, strain RPL9B, active compounds read low 1.01 | S. cerevisiae deletion strains, locus YNL071W, strain lat1, active compounds read low 0.985 | S. cerevisiae deletion strains, locus YNL153C, strain GIM3, active compounds read low 0.998 | S. cerevisiae deletion strains, locus YNL183C, strain NPR1, active compounds read low 0.955 | S. cerevisiae deletion strains, locus YNL209W, strain ssb2, active compounds read low 0.986 | S. cerevisiae deletion strains, locus YNL233W, strain BNI4, active compounds read low 1.02 | S. cerevisiae deletion strains, locus YNL248C, strain rpa49, active compounds read low 0.987 | S. cerevisiae deletion strains, locus YNL250W, strain rad50, active compounds read low 0.993 | S. cerevisiae deletion strains, locus YNL271C, strain bni1, active compounds read low 1.01 | S. cerevisiae deletion strains, locus YNL298W, strain CLA4, active compounds read low 1.02 | S. cerevisiae deletion strains, locus YNL307C, strain MCK1, active compounds read low 0.995 | S. cerevisiae deletion strains, locus YNL322C, strain KRE1 (second series), active compounds read low 0.963 | S. cerevisiae deletion strains, locus YNR049C, strain mso1, active compounds read low 0.98 | S. cerevisiae deletion strains, locus YNR052C, strain pop2, active compounds read low 1.02 | S. cerevisiae deletion strains, locus YOL006C, strain TOP1, active compounds read low 1.01 | S. cerevisiae deletion strains, locus YOL012C, strain htz1 1.85 | S. cerevisiae deletion strains, locus YOL147C, strain pex11, active compounds read low 1.01 | S. cerevisiae deletion strains, locus YOR001W, strain rrp6, active compounds read low 0.946 | S. cerevisiae deletion strains, locus YOR061W, strain CKA2, active compounds read low 1.01 | S. cerevisiae deletion strains, locus YOR069W, strain VPS5, active compounds read low 1.01 | S. cerevisiae deletion strains, locus YOR070C, strain gyp1, active compounds read low 0.99 | S. cerevisiae deletion strains, locus YOR080W, strain dia2, active compounds read low 0.94 | S. cerevisiae deletion strains, locus YOR083W, strain WHI5, active compounds read low 0.959 | S. cerevisiae deletion strains, locus YOR106W, strain vam3, active compounds read low 0.928 | S. cerevisiae deletion strains, locus YOR136W, strain idh2, active compounds read low 1 | S. cerevisiae deletion strains, locus YOR144C, strain elg1, active compounds read low 0.997 | S. cerevisiae deletion strains, locus YOR184W, strain ser1, active compounds read low 0.99 | S. cerevisiae deletion strains, locus YOR231W, strain MKK1, active compounds read low 1.01 | S. cerevisiae deletion strains, locus YOR265W, strain rbl2, active compounds read low 0.974 | S. cerevisiae deletion strains, locus YOR270C, strain vph1, active compounds read low 1 | S. cerevisiae deletion strains, locus YOR290C, strain snf2, active compounds read low 1.01 | S. cerevisiae deletion strains, locus YOR316C, strain cot1, active compounds read low 1 | S. cerevisiae deletion strains, locus YPL051W, strain arl3, active compounds read low 1.01 | S. cerevisiae deletion strains, locus YPL078C, strain atp4, active compounds read low 0.935 | S. cerevisiae deletion strains, locus YPL106C, strain sse1, active compounds read low 0.966 | S. cerevisiae deletion strains, locus YPL240C, strain hsp82, active compounds read low 0.976 | S. cerevisiae deletion strains, locus YPL256C, strain CLN2, active compounds read low 0.985 | S. cerevisiae deletion strains, locus YPR119W, strain clb2, active compounds read low 0.993 | S. cerevisiae deletion strains, locus YPR141C, strain kar3, active compounds read low 0.994 | S. cerevisiae deletion strains, locus YPR163C, strain tif3, active compounds read low 0.995 | S. cerevisiae deletion strains, locus YPR167C, strain met16, active compounds read low 0.997 | S. cerevisiae deletion strains, strain wtn01, active compounds read low 1 | S. cerevisiae strains, strain wild type, active compounds read low 1.01
